Experimental data as given in PubChem BioAssay (NCATS).
Records with an inconclusive call do not appear. Entries that show only a call come without a potency. Active and inactive are the calls of the source. The call rests on the fitted dose curve.

Target: Atrial natriuretic peptide receptor 1 (Homo sapiens) (UniProt P16066)
Experiment: Natriuretic polypeptide receptor (hNpr1) antagonism - Pilot CMLD screen (AID 1347052);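 further: cGMP level read as GloSensor luciferase luminescence after agonist stimulation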
Conditions: HEK293 hNpr1 GloSensor cGMP luminescence, ANP-stimulated; series mostly up to 9.22 µM
Potency means the concentration at half of the fitted maximal effect.

Atrial natriuretic peptide receptor 1 (Homo sapiens), sequence (P16066 whole entry, looked up): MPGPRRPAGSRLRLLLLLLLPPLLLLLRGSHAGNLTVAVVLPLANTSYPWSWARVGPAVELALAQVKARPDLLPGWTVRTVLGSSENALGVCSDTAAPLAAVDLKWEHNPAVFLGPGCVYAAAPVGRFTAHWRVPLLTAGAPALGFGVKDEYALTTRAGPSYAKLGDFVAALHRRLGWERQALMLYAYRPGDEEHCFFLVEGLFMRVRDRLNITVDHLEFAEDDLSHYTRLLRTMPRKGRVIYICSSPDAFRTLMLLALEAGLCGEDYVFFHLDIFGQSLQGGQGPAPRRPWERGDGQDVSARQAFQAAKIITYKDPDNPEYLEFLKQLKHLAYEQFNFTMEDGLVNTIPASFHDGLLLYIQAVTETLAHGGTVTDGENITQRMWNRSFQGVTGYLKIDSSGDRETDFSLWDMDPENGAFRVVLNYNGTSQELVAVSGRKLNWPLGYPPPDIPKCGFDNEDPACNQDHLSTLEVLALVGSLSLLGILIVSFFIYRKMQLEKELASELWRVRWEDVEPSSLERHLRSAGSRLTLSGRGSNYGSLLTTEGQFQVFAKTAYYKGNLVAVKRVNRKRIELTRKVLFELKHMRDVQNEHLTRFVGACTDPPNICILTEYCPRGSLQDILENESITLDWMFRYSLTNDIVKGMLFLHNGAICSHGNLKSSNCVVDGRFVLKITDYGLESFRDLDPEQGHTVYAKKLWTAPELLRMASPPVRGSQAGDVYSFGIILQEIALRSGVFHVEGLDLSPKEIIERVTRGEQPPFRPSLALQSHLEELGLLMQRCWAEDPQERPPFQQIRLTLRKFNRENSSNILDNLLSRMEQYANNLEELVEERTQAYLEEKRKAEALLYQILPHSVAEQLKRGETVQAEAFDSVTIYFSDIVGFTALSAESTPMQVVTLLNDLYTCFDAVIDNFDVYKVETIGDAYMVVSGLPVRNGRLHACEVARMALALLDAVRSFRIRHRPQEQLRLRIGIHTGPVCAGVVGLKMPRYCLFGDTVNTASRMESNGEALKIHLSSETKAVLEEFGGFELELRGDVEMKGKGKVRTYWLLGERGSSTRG

Row | SMILES | Potency
1 | COc1ccc(C=CNC(=O)Cc2ccc(OC)c(OC)c2)cc1 | inactive
2 | C=CC1=C2C=C(C3CC3)N(CC(C)C)C=C2C(=O)C(C)(OC(=O)c2ccco2)C1=O (stereo not given) | inactive
3 | COC(=O)[C@H](Cc1ccccc1)NC(=O)O[C@H]1C(=O)c2ccc(OC)cc2O[C@@H]1c1ccc2c(c1)OCO2 | inactive
4 | N#CCCCS(=O)(=O)c1nnnn1-c1ccccc1 | inactive
5 | COc1cc2c(c(OC)c1OC)C1(c3ccccc3)CCCCCC1[C@@H]2NC(=O)C(F)(F)F (stereo not given in full) | inactive
6 | CCO[C@@H]1C[C@@]1(C=C[C@@H](C)[C@H](OC)c1ccccc1Br)C(=O)OC | inactive
7 | COC(=O)CC=C[C@@H](C)[C@@H](COc1ccccc1Br)OC | 944 nM (active)
8 | C=CC[C@@H]1C=CC(ON=CC[C@@H]2C=C[C@@H](OC(C)=O)[C@@H](COC(C)=O)O2)[C@H](CO)O1 (stereo not given in full) | inactive
9 | C[C@@H]1CC[C@H]2C(=O)N(Cc3cccc([N+](=O)[O-])c3)C[C@@H](O)CN2[C@@H]1c1cccc(Br)c1 | inactive
10 | CC[C@H]1OC(c2ccccc2)[C@H](C)[C@H]2O[C@@H]2[C@@H]1C(=O)OC (stereo not given in full) | inactive
11 | CCN1C(=O)N[C@@H](c2ccccc2)[C@@H](C(=O)OC)[C@H]1C | inactive
12 | C[C@H]1COC(=O)[C@H](Cc2ccccc2)NC(=O)[C@@H](C)COC(=O)[C@H](Cc2ccccc2)NC1=O | inactive
13 | COC(=O)C[C@H]1c2ccccc2[C@@H]2C(=C[C@@H](C)[C@H]3C(=O)N(c4ccccc4)C(=O)[C@H]32)N1C(=O)OC | inactive
14 | CCN1C(=NCc2cc(OC)c(OC)c(OC)c2)N[C@@H](c2ccccc2)[C@H](C(=O)OC)[C@H]1C | inactive
15 | COc1ccc([C@]23Cc4cc(C#N)ccc4[C@H](O2)C2=C(CC4(CCCCC4)OC2=O)O3)cc1 | inactive
16 | COC(=O)C1=C(C)C(=O)[C@]2(O)c3ccccc3N(C)[C@]12C | inactive
17 | C[C@H]1Cc2c(-c3ccccc3)nc3c(c2CO1)CN(S(=O)(=O)c1ccc2c(c1)OCCN2C)CC3 | inactive
18 | CC#CCN1C(=O)NC(c2ccccc2)C(C#N)=C1C (stereo not given) | inactive
19 | CCCCCCN1C(=O)CC[C@@]23C1=NC(C(=O)OC)=C(C(=O)OC)[C@@H]2N(Cc1ccccc1)c1ccccc13 | inactive
20 | COC1=C[C@H](C(=O)NCc2ccc(Br)cc2)C(C)C(c2ccccc2)CC1=O (stereo not given in full) | inactive

Row | SMILES | Potency
21 | CC(=O)OC[C@H]1O[C@H](C#Cc2ccccc2)C=C[C@@H]1OC(C)=O | inactive
22 | COC(=O)N1[C@H]2CC[C@@]3(C)C=C(C)O[C@]1(C)C3c1ccccc12 | inactive
23 | CCCC[C@@H]1CN2[C@@H](CC[C@H](C)[C@@H]2c2ccc(Br)cc2)C(=O)O1 | inactive
24 | CCCCS(=O)(=O)N1C2=NC3=C(C(=O)N(CCOC)C3=O)C3N(C)c4ccccc4[C@]23C[C@H]1CO (stereo not given in full) | inactive
25 | CC(=O)C1=C(C)N(Cc2ccccc2)C(=O)NC1c1cccs1 (stereo not given) | inactive
26 | COc1cc2c(cc1OC)[C@@H]1O[C@](CCCCN3C(=O)c4ccccc4C3=O)(C2)Oc2c1c(=O)oc1ccccc21 | inactive
27 | O=C1C=C(c2ccccc2)CCC1 | inactive
28 | O=C(NN=C1C[C@@H](O)[C@H](O)[C@H]2[C@@H]3C(=O)N(Cc4ccc5c(c4)OCO5)C(=O)[C@@H]3CC[C@H]12)OCc1ccccc1 | inactive
29 | O=C1[C@H]2[C@@H]3[C@@H](O)[C@H](O)CC(=NOCc4ccccc4)[C@H]3CC[C@H]2C(=O)N1C1CCCCC1 | inactive
30 | COc1cc2c(cc1OC)CSC1C(=O)N(C)C(SC2)C(=O)N1C | inactive
31 | O=C1[C@H]2[C@@H]3[C@@H](O)[C@H](O)CC(=NOCc4ccccc4)[C@H]3CC[C@H]2C(=O)N1Cc1ccc2c(c1)OCO2 | inactive
32 | COC(=O)N[C@@H](c1ccco1)[C@]1(C(C)=O)CCCC1=O | inactive
33 | COC(=O)CCC(=O)OC1(C)C(=O)C=C2C=C(C3CC3)N(Cc3ccc(OC)cc3)C=C2C1=O (stereo not given) | inactive
34 | CCN1C(=NCCc2ccccn2)NC(c2cccc(C(F)(F)F)c2)C(C(=O)OC)=C1C (stereo not given) | inactive
35 | COC(=O)[C@H](COC(C)(C)C)NC(=O)O[C@@H]1C(=O)c2cc(OC)ccc2O[C@H]1c1cccc(OC)c1 | inactive
36 | C=C(C)C(=O)C=Cc1ccc(Br)cc1 | inactive
37 | CCCCn1c(C)cc2c(c1=O)[C@H]1O[C@](c3ccsc3)(Cc3cc(OC)c(OC)cc31)O2 | inactive
38 | CCCCc1nc2c(c3c1C[C@H](C)OC3)CN(C(=O)c1cccnc1)CC2 | inactive
39 | O=C1OCCC=C1C(O)CCc1ccccc1 (stereo not given) | inactive
40 | COC1=CC2C(=O)C(C1=O)[C@H](c1ccccc1)[C@H]2C (stereo not given in full) | inactive
